This is a sample that favours compounds with a hit; in the whole collection about 5.2% have one here.
Sfp PPTase inh: qHTS Assay for Inhibitors of Bacillus subtilis Sfp phosphopantetheinyl transferase (PPTase) | 4'-phosphopantetheinyl transferase ffp (Bacillus subtilis), Q9F4F7 | Biochemical Sfp PPTase activity, qHTS | Potency, µM, inactives show largest response in the series, negative = inhibition, hits mostly inhibitors | 310,000 compounds, 3.5% hits | AID 1490, 2009;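 note: the enzyme is Sfp with the accession as filed and its product quenches rhodamine fluorescence; 0% = enzyme reaction without inhibitor and -100% = no enzyme wells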
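After 15 min at room temperature with compound, 15 nM Sfp received 5 uM rhodamine-CoA plus 12.5 uM BHQ-2-ybbR (50 mM Hepes pH 7.6, 10 mM MgCl2). Rate came from the fluorescence difference over 30 min, ex 525/em 598 nm.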
PLK1 PBD block: qHTS for Inhibitors of PLK1-PDB (polo-like kinase 1 - polo-box domain): Primary Screen; Serine/threonine-protein kinase PLK1 (Homo sapiens), P53350; Plk1 PBD binding of FITC phosphopeptide, fluorescence polarization; Potency, µM, for the others: max response, negative = inhibition, hits mostly inhibitors; 360,000 compounds, 2.8% hits; note: series mostly up to about 57 µM; nearly all actives have a fitted effect of over 65% in size
IDH1 R132H inh: qHTS for Inhibitors of mutant isocitrate dehydrogenase 1 (IDH1): qHTS; Isocitrate dehydrogenase [NADP] cytoplasmic (Homo sapiens), O75874; IDH1-R132H enzyme, NADPH consumption, diaphorase/resazurin fluorescence; Potency, µM (highest dose often 76.6 µM), for inactives: top-dose activity change, negative = inhibition, hits mostly inhibitors; 390,000 compounds, 0.093% hits; AID 602179, 2012; note: nearly all actives have a fitted effect of over 65% in size
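IDH1-R132H (0.5 ug/mL dispensed) in pH 7.5 Tris buffer was preincubated 30 min with compound, then given a substrate mix of 0.016 mM NADPH and 2 mM alpha-KG for 80 min at room temperature; remaining NADPH was read by diaphorase/resazurin fluorescence.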
TrxR1 inh: qHTS Assay for Inhibitors of Mammalian Selenoprotein Thioredoxin Reductase 1 (TrxR1): qHTS. Thioredoxin reductase 1, cytoplasmic (Rattus norvegicus), O89049. recombinant rTrxR1, NADPH fluorescence consumption, selenite substrate. Potency, µM (top dose mostly 114 µM), for the others: at the top dose activity change, negative = inhibition, actives largely listed as inhibitors. 390,000 compounds, 1% hits; note: nearly all actives have a fitted effect of over 65% in size
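Rat TrxR1 (90 nM in the dispensed reagent) was pre-reduced with 400 uM NADPH for 5 min at room temperature, then incubated with compound for 15 min. After 400 uM selenite was added, NADPH fluorescence (Ex 340/Em 450 nm) was followed for 8 min.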
VDR inh: Inhibitors of the vitamin D receptor (VDR): qHTS. Vitamin D3 receptor (Homo sapiens), P11473. VDR-SRC2-3 peptide fluorescence polarization, 2 h. Potency, µM, for the others: max response, negative = inhibition, most hits filed as inhibitors. 400,000 compounds, 0.93% hits
Target sequence (P11473 whole entry, looked up): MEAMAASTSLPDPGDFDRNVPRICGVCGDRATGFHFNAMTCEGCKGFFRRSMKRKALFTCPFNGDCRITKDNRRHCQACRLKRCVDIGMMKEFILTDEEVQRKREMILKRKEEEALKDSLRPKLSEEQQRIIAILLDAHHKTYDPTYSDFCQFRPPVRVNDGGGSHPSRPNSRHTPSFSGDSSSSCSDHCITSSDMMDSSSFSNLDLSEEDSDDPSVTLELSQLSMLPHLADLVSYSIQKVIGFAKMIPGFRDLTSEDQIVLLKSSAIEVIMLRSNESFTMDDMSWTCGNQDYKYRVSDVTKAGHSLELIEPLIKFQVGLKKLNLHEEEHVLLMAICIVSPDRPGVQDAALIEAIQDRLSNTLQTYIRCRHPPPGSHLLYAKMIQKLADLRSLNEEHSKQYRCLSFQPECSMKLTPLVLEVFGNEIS
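Signal is fluorescence polarization, reporting how far test compounds block the interaction of VDR with the SRC2-3 coregulator peptide after a 2 h room-temperature incubation.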
TrxR1 substrate: qHTS Assay for Substrates of Mammalian Selenoprotein Thioredoxin Reductase 1 (TrxR1): qHTS; Thioredoxin reductase 1, cytoplasmic (Rattus norvegicus), O89049; purified TrxR1 substrate turnover, NADPH consumption readout; Potency, µM (doses to about 114 µM), inactives show at the top dose activity change, negative = substrate turnover; 390,000 compounds, 0.01% hits; AID 588456, 2011; note: nearly all actives have a fitted effect of over 50% in size
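Rat TrxR1, dispensed at 90 nM, was prereduced with 400 uM NADPH (final) for 5 min at ~22 deg C, then incubated with compound 15 min before 400 uM selenite. A first-read NADPH fluorescence drop versus no-compound background flagged substrates.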
Numbers without * were called inactive; [ ] = remark or other dose. Calls come from the whole dose curve; as a rule, active = well fitted curve in the direction sought with a large enough effect; inconclusive = small, poorly fitted or top-dose-only effect, or another doubt; inactive = no such curve, though single readings can be large; an effect the other way counts as inactive or inconclusive. Unless noted, % is set by controls: 0 for no effect and ±100 for the full control effect; potency is the fitted concentration of half-maximal effect.

For Cc1cc(C)n2c(Br)c(CSc3nc4ccccc4o3)nc2n1 the results were Sfp PPTase inh 50µM*, PLK1 PBD block -22%, IDH1 R132H inh -7%, TrxR1 inh 13%, VDR inh -7% and TrxR1 substrate 26%.
Cc1cccc(-n2cc(CN3CCCN(C=O)CC3)c(-c3cccc(F)c3)n2)c1 was read as Sfp PPTase inh -1%, PLK1 PBD block 2%, IDH1 R132H inh 4%, TrxR1 inh 9%[57.1 µM], VDR inh 8% and TrxR1 substrate 5%.
`Cc1cc(Cl)c(O)c(-n2nc3ccccc3n2)c1` gave Sfp PPTase inh -4%, PLK1 PBD block 24µM*, IDH1 R132H inh -4%, TrxR1 inh 0%, VDR inh -25% and TrxR1 substrate -1%.
For CCN1CCN(CCCNC(=O)c2ccc(/C=C3/Sc4ccccc4N(Cc4ccccc4F)C3=O)cc2)CC1 the results were Sfp PPTase inh 50µM*, PLK1 PBD block -11%, IDH1 R132H inh -3%, TrxR1 inh 21%[57.1 µM], VDR inh -4% and TrxR1 substrate 5%[57.1 µM].
For CCN(C(=O)COC(=O)c1cc(-c2ccc(C)o2)nc2ccccc12)C1CCS(=O)(=O)C1 (stereo not drawn) the results were Sfp PPTase inh 20µM*, PLK1 PBD block -12%, IDH1 R132H inh 2%, TrxR1 inh -3%[57.1 µM], VDR inh -1% and TrxR1 substrate 15%[57.1 µM].
CCC(=O)Nc1sc2c(c1C(N)=O)CCC2 was read as Sfp PPTase inh 9%, PLK1 PBD block -10%, IDH1 R132H inh -5%, TrxR1 inh -4%, VDR inh 1% and TrxR1 substrate -4%.
Screening O=CN1CCc2scc[n+]2-c2ccccc21 returned Sfp PPTase inh 32µM*, PLK1 PBD block -9%, IDH1 R132H inh 2%, TrxR1 inh -22%[57.1 µM], VDR inh inconclusive and TrxR1 substrate 5%[57.1 µM].
For COc1cc(NC(=S)Nc2cccc(Cl)c2Cl)c(OC)cc1Cl the results were Sfp PPTase inh 50µM*, PLK1 PBD block -18%, IDH1 R132H inh 5%, TrxR1 inh -15%, VDR inh -5% and TrxR1 substrate 2%.
Screening Cc1cc(C)c2nc3s/c(=C/c4ccc5c(c4)n(C)c(=O)n5C)c(=O)n3c2c1 returned Sfp PPTase inh 20µM*.
For S=C(c1nc2ccccc2[nH]1)N1CCOCC1 the results were Sfp PPTase inh 25µM*, PLK1 PBD block 24µM*, IDH1 R132H inh 2%, TrxR1 inh 3%, VDR inh inconclusive and TrxR1 substrate -4%.
For CCNc1nc(NCC)n2c(SCC(=O)Nc3ccc(Br)cc3F)nnc2n1 the results were PLK1 PBD block 13µM*, IDH1 R132H inh -6%, TrxR1 inh 19%[57.1 µM], VDR inh 71µM* and TrxR1 substrate 6%[57.1 µM].
For CN(CP(=O)(O)C(O)c1ccccc1)S(C)(=O)=O (stereo not drawn) the results were Sfp PPTase inh -23%, PLK1 PBD block 0%, IDH1 R132H inh 6%, TrxR1 inh 9%[57.1 µM], VDR inh 1% and TrxR1 substrate 8%[57.1 µM].
CCc1ccccc1NC(=O)C1CCN(S(=O)(=O)c2cn(C)cn2)CC1 was read as IDH1 R132H inh -9%, TrxR1 inh 1%[57.1 µM], VDR inh 20% and TrxR1 substrate -3%[57.1 µM].
Cc1cc(OCC(=O)OCC(=O)N(Cc2ccccc2)C(C)(C)C)ccc1Cl was read as PLK1 PBD block 0% and IDH1 R132H inh 1%.

High-throughput results: PubChem BioAssay, National Center for Advancing Translational Sciences (NCATS)
